Screening results from PubChem BioAssay.
Most compounds without a hit are left out; they make up all but 2.1% or so of the library.
PLCg1 inh: PLC-gamma1 (human) inhibition, primary screen; purified PLC-gamma1, fluorogenic substrate, fluorescence; 370,000 compounds, 0.84% hits; inhibition, % at 12.2 µM; in the data active means inhibition above about 9.5%
Rce1 inh: blocks yeast Ras-converting enzyme; yeast membranes, quenched prenylated peptide cleavage fluorescence; calls only; 290,000 compounds, 0.27% hits; AID 2563;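 active means fall in fluorescence gain of 50% or more versus controls, with final raw signal at or below 3038400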
ADAM10 inh: inhibitors of human ADAM10. O14672. recombinant ADAM10, EDANS/DABCYL FRET peptide cleavage, 3 h. inhibition, % at 7 µM. 370,000 compounds, 0.62% hits;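 active means inhibition above a per-campaign cutoff equal to the mean of compounds falling between control-based bounds plus 3 SD, cut at about 20% in these data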
PLC-beta3 inh: PLC-beta3 (human) inhibition, primary screen. Purified PLC-beta3, fluorogenic substrate, fluorescence. inhibition, % at 12.2 µM. 370,000 compounds, 0.18% hits; in the data active means inhibition above about 11%
ADAM17 inh: inhibits human ADAM17; P78536; 370,000 compounds, 0.83% hits; recombinant ADAM17, EDANS/DABCYL FRET peptide cleavage; inhibition, % at 6.95 µM; AID 720648;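 active means inhibition above the mean of compounds lying between control limits plus 3 SD, set per campaign, cut at about 8.5% in these data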
ADAM10 confirm: confirmation of inhibitors of human ADAM10; ADAM10 QFRET peptide cleavage, EDANS fluorescence; inhibition, % at 6.95 µM; 2,100 compounds, 1% hits; shares compounds with ADAM10 inh; AID 743208;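 active means inhibition above about 20% chosen separately for each screening run, limit read from the data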
ADAM17 ctr: counter-screen for ADAM10 exosite inhibitors: inhibitors of human ADAM17 | shares compounds with ADAM10 inh | ADAM17 QFRET peptide cleavage, EDANS fluorescence | inhibition, % at 6.95 µM | 2,100 compounds, 0.5% hits;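 active means mean triplicate inhibition above the solvent-only control wells' mean plus 3 SD, cut at about 12% in these data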
A number is an active result; i = inactive; nt = not tested or not shown.

SMILES	PLCg1 inh	Rce1 inh	ADAM10 inh	PLC-beta3 inh	ADAM17 inh	ADAM10 confirm	ADAM17 ctr
COc1ccc(NS(=O)(=O)c2ccc3c(c2)n(C)c(=O)n3C)cc1	i	i	i	i	i	nt	nt
C[C@H]1COc2cc(Br)ccc2S(=O)(=O)N1Cc1cn(Cc2ccc(C(F)(F)F)cc2)nn1	i	nt	i	i	i	nt	nt
CC1(C)CC(=O)c2sc(NS(=O)(=O)c3ccccc3)nc2C1	i	i	i	i	i	nt	nt
CCCNC(=O)C[C@H]1CC[C@H]2[C@@H](COc3ccc(NC(=O)Nc4ccccc4)cc3C(=O)N2C)O1	i	nt	i	i	i	nt	nt
CC(=O)C1=C(C)N(Cc2ccc(Br)cc2)C(=S)NC1c1ccc(F)cc1 (configuration not stated)	i	nt	i	i	i	nt	nt
O=C1CN(C(=O)COC(=O)CCC(=O)c2ccc(F)cc2)c2ccccc2N1	i	nt	i	i	i	nt	nt
COC(=O)c1ccc(CSc2nc3ccccc3c(=O)n2-c2ccccc2)o1	i	i	20.5	i	i	i	i
COc1cc(/C=C2\SC(=S)N(CCC(=O)Nc3ccccc3)C2=O)cc(OC)c1OC	i	i	i	i	i	nt	nt
COc1cccc(CNc2ccc(Br)cn2)c1O	i	i	24.6	i	i	i	i
O=C(NC1CC1)C1=NOC(CNc2ncc(C(F)(F)F)cc2Cl)C1 (configuration not stated)	i	i	i	i	i	nt	nt
CCC(C)N(C(=O)COC(=O)c1ccc(N)c([N+](=O)[O-])c1)C1CCS(=O)(=O)C1 (configuration not stated)	i	nt	i	i	i	nt	nt
N#Cc1ccc(C(=O)NNC(=O)c2cccc(S(=O)(=O)N3CCOCC3)c2)cc1	i	nt	i	i	i	nt	nt
O=C(N=C1N(Cc2ccccc2)C[C@]2(C=C3CCCCC3n3c(=O)n(-c4ccccc4)c(=O)n32)N1C(=O)OCc1ccccc1)c1ccccc1 (some centres not stated)	i	nt	i	i	i	nt	nt
O=c1[nH]c(=S)[nH]c2c1C(c1ccc(Br)cc1)c1c([nH]c(=S)[nH]c1=O)O2	24	i	i	i	i	nt	nt
O=C(O)CCC(=O)NNC(=O)c1cccc(Cl)c1	i	i	i	i	i	nt	nt
OC1CCCCC1	i	nt	i	i	i	nt	nt
CCCCn1c(NCc2cc(C)ccc2O)nc2ccccc21	i	nt	23.1	i	i	i	i
CN(C(=O)c1cncc(Br)c1)c1c(N)n(Cc2ccccc2)c(=O)[nH]c1=O	i	i	81.7	i	i	i	i
CC(=O)Nc1cccc(NC(=O)C(=O)c2cn(CC(=O)N3CCCC3)c3ccccc23)c1	i	nt	i	i	i	nt	nt
O=c1c2ccccc2nnn1-c1ccc(Br)cc1	i	i	i	i	i	nt	nt
Cc1cc(C)c2c(=O)n3c(nc2c1)C(Cc1ccc(O)cc1)NC(=O)c1cc2ccccc2cc1-3 (configuration not stated)	i	nt	23	i	i	21	i
O=[N+]([O-])c1cc(S(=O)(=O)C(F)(F)F)ccc1Sc1nc2ccccc2s1	i	i	i	i	i	nt	nt
CC(=O)N1c2ccc(S(=O)(=O)NCC3CCC(C(=O)NCc4ccc(C)cc4)CC3)cc2CC1C (configuration not stated)	i	i	74.0	i	i	i	i
CC(C)C(=O)Nc1nnc(SCC(=O)NC2CCCC2)s1	i	i	i	i	i	nt	nt
CC(C)(C)CC(C)(C)NC(=O)CSCC(=O)Nc1ccc2ccccc2c1	i	i	25	i	i	i	i
SMILES	PLCg1 inh	Rce1 inh	ADAM10 inh	PLC-beta3 inh	ADAM17 inh	ADAM10 confirm	ADAM17 ctr
CC(C)C[C@@H](CN1CCCC1CN1C(=S)NC[C@@H]1Cc1ccc(O)cc1)N1C[C@H](Cc2ccc(O)cc2)N(CCc2ccccc2)C1=S (some centres not stated)	i	nt	33	i	11	i	i
Cc1cc(OCC(=O)Nc2cc(C(C)(C)C)on2)ccc1[N+](=O)[O-]	i	i	i	i	i	nt	nt
CC12CCC(=O)N1C(C(=O)Nc1ccc(S(=O)(=O)N3CCCCC3)cc1)CS2 (configuration not stated)	i	i	i	i	i	nt	nt
Cc1ccc(S(=O)(=O)NCC2CN(S(=O)(=O)c3ccc(C)cc3)c3ccccc3C(=O)N2c2ccc(F)cc2)cc1 (configuration not stated)	i	nt	22.6	i	i	i	i
CSc1ccccc1NC(=O)C(=O)c1c[nH]c2ccccc12	i	i	22	i	i	i	i
O=C1c2ccccc2C(=O)N1CCc1c(-c2ccccc2)[nH]c2ccccc12	i	nt	20.0	i	i	i	i
C[C@H](CO)N1C[C@H](C)[C@H](CN(C)S(=O)(=O)c2ccc(Cl)cc2)OCc2ccccc2-c2c(n(C)c3ccccc23)C1=O	i	nt	35.6	i	11.8	i	i
COc1cc2nc(NC(=O)c3ccccc3)sc(=O)c2cc1OC	i	i	i	i	i	nt	nt
CS(=O)(=O)N(CC(=O)Nc1ccccc1Sc1ccccc1)c1cccc(Br)c1	i	i	25.1	i	10.8	i	i
Cc1ccc(CSc2nnc(CNc3ccc(F)cc3)o2)cc1	i	i	25.9	i	i	i	i
CCOc1ccccc1C(=O)N1CCN(c2cccc(Cl)c2)CC1	i	i	i	i	i	nt	nt
Cc1ccc(OCC(=O)NNC(=O)C(=O)NC(C)(C)C)cc1	i	i	20.9	i	i	i	i
O=C(CN(c1cccc(C(F)(F)F)c1)S(=O)(=O)c1ccc(Cl)c([N+](=O)[O-])c1)NCc1ccc(F)cc1	i	i	20.1	11.4	i	nt	nt
Cc1noc(C)c1COc1cccc(C(=O)OCCOc2ccc(F)cc2)c1	i	i	26	i	i	i	i
CCOc1ccc(CC(=O)NNC(=S)Nc2ccccc2)cc1Br	i	i	20	i	i	i	i
Nc1ccc(S(=O)(=O)N2CCC(Cc3ccccc3)CC2)cc1	i	i	i	i	i	nt	nt
COc1ccc(C(=O)NCc2ccc(C)cc2)cc1S(=O)(=O)N1CCCc2ccccc21	i	i	i	i	18.1	nt	nt
CCOC(=O)CC1(C)Oc2cc(Cl)ccc2N1S(=O)(=O)c1ccc(C)cc1 (configuration not stated)	i	nt	i	i	i	nt	nt
Cc1nn(CCCC(=O)Nc2cc(Oc3ccc(F)cc3)cc([N+](=O)[O-])c2)c(C)c1[N+](=O)[O-]	i	i	26.3	i	i	i	i
Brc1ccc(CN2CCCc3nc(-c4ccccc4)ccc32)cc1	i	nt	i	i	i	nt	nt
Cc1ccccc1CN(c1ccc(C(=O)Nc2ccccc2C(=O)NCc2ccco2)cc1)S(C)(=O)=O	i	i	26	i	i	20	i
CCNC(=O)Nc1ccc2c(c1)C(=O)N(C)[C@H]1CC[C@@H](CC(=O)OC)O[C@H]1CO2	i	nt	i	i	i	nt	nt
Cc1ccc(CC2CC(=O)N(c3ccc(C)cc3)C2=O)cc1 (configuration not stated)	i	i	i	i	i	nt	nt
CC(=O)c1ccccc1NS(C)(=O)=O	i	i	i	i	i	nt	nt
Oc1ccccc1CN(Cc1ccco1)CC(O)COCc1ccc(Cl)cc1 (configuration not stated)	i	i	23.1	i	i	i	i
CC(=O)Nc1ccc(C=NNc2ccc([N+](=O)[O-])cc2S(=O)(=O)Nc2ccccc2C(=O)O)cc1	i	nt	i	i	i	nt	nt
COc1ccc(N2CCN(S(=O)(=O)c3cccc4nsnc34)CC2)cc1	i	i	i	i	i	nt	nt
Cc1cnccc1CNC(=O)CC1C(=O)NCCN1CC(C)(C)C (configuration not stated)	i	i	i	i	i	nt	nt
